Screening data deposited in PubChem by several laboratories.
CF NFkB block: blocks PAF-induced NF-kB reporter in cystic fibrosis cells | KKLEB NF-kB-GFP reporter, GFP fluorescence overnight | AID 588850 | inhibition, % at 5 µM | 0.86% of 360,000 active;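 active = at least 50% inhibition at 5 µM, scaled per plate between neutral and stimulator controls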;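 also: PAF is a Pseudomonas aeruginosa culture filtrate used as stimulus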
LGR2 antag: blocks bursicon-induced cAMP signaling via Drosophila LGR2 | 0.35% of 380,000 active | HEK293 LGR2, CRE-luciferase, bursicon-stimulated, 4 h | inhibition, % at 9.99 µM;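 active = drop in luminescence signal, shown as inhibition above about 50% in the replicate tests, limit read from the data, passing the limit was not always enough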;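 also: agonist challenge used bursicon conditioned medium at about half maximal strength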
EWS-Fli inh: EWS/Fli transcriptional activity inhibition | A673 NR0B1-luciferase reporter, viability-normalised | inhibition, % at 12.6 µM | 0.67% of 350,000 active | AID 651661;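 active = mean inhibition of at least 50% after viability correction, with every replicate also passing that limit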;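 also: firefly luciferase signal divided by Alamar Blue viability fluorescence both relative to DMSO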
KKLEB cytotox: reduces viability of KKLEB cystic fibrosis airway cells; 0.36% of 360,000 active; activity change (cytotoxicity), % at 5 µM; KKLEB CF airway cells viability, ATPlite luminescence, overnight; stronger effect = lower value; cells stimulated with P. aeruginosa culture filtrate;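 active = corrected activity change at or below -50% at 5 µM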
PAX8 reporter: PAX8 transcriptional activity inhibition. RMG-I TPO-luciferase reporter, SteadyGlo, 24 h. inhibition, % at 12.6 µM. 1.2% of 360,000 active. AID 652154;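 active = mean replicate inhibition at least 60% with every replicate also reaching 60%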;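 also: luciferase light reporting Pax8 driven TPO promoter activity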
Shn3 3UTR inh: reduces Shn3 3'UTR luciferase signal in osteoblasts | 0.52% of 360,000 active | Clone20 osteoblast Shn3 3'UTR firefly luciferase, 24 h | inhibition, % at 12.5 µM;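 active = mean inhibition of at least 75% with every replicate also reaching 75%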
Numbers stand for hits; – = inactive; · = not tested or not shown. Hits are enriched below; roughly 2% of the tested compounds scored in any of these assays.

SMILES	CF NFkB block	LGR2 antag	EWS-Fli inh	KKLEB cytotox	PAX8 reporter	Shn3 3UTR inh
CCCc1ccc(-c2cc(C(=O)N3CCN(c4ccccn4)CC3)c3ccccc3n2)cc1	–	–	·	-76	–	–
O=C(NCc1cccnc1)c1cccc(NS(=O)(=O)c2ccc(Br)cc2)c1	–	–	58	–	–	–
C[C@@H]1CCCCO[C@H](CN(C)C(=O)C2CCCCC2)[C@@H](C)CN([C@@H](C)CO)C(=O)c2cc(NS(=O)(=O)c3cccs3)ccc2O1	·	–	–	·	·	·
Cc1sc(NC(=S)NC(=O)CCc2ccccc2)c(C(N)=O)c1C	50	–	–	–	83	–
O=C(/C=C\c1ccco1)Nc1nc(-c2ccc3ccccc3c2)cs1	–	55	–	–	–	–
O=C(COC(=O)c1ccccc1)NCc1ccco1	–	·	·	-94	·	–
N#Cc1ccccc1Cn1cc(/C=C/[N+](=O)[O-])c2ccccc21	–	69	–	–	–	96
O=C(C[C@@H]1CC[C@@H]2[C@H](COC[C@H](O)CN2S(=O)(=O)c2ccccc2F)O1)NCc1ccccc1Cl	·	–	–	·	–	·
O=C(C[C@H]1CC[C@H]2[C@@H](COC[C@@H](O)CN2CC2CCOCC2)O1)NCC1CCCCC1	·	–	–	·	–	·
Cc1cc(C(=O)Nc2ccc3c(c2)C(=O)N(C)[C@H]2CC[C@H](CC(=O)N[C@@H](C)c4ccccc4)O[C@H]2CO3)no1	·	–	–	·	–	·
C[C@@H]1CN([C@@H](C)CO)C(=O)c2cc(NC(=O)NC3CCCCC3)ccc2O[C@H]1CN(C)C(=O)NC1CCCCC1	·	–	–	·	·	·
C/C=C/c1ccc2c(c1)O[C@H](CN(C)C(=O)CC1CC1)[C@H](C)CN([C@@H](C)CO)S2(=O)=O	·	–	–	·	·	·
C/C(=N\N(Cc1ccccc1)c1ccccc1)c1ccncc1	58	·	–	-57	–	–
CN(C)C(=O)C[C@@H]1CC[C@@H](NC(=O)NC2CCCCC2)[C@H](CO)O1	·	–	–	·	–	·
Cc1ccc(NC(=O)c2c([N+](=O)[O-])c(C(C)(C)C)nn2C)c(C)c1	–	–	–	–	128.3	–
COc1ccc2c3c([nH]c2c1)[C@H](CO)N(C(=O)C1CC1)CC31CCN(Cc2cccc(F)c2)CC1	·	–	–	·	69	·
O=C(C#Cc1cccc([N+](=O)[O-])c1)c1ccccc1	97	·	·	-64	·	93
C[C@H](O)C#Cc1cnc2c(c1)C(=O)N([C@H](C)CO)C[C@H](C)[C@H](CN(C)CC1CCOCC1)O2	·	–	–	·	–	·
O=C(CSc1nc2ncc(Br)cc2[nH]1)c1cccc([N+](=O)[O-])c1	–	–	67	–	–	–
O=c1cc(CSc2ccc(Cl)cc2)nc(-c2ccccc2)[nH]1	–	–	–	–	–	–
Cc1ccc(S(=O)(=O)Nc2ccc3c(c2)C(=O)N([C@@H](C)CO)C[C@H](C)[C@@H](CN(C)S(=O)(=O)c2ccc(F)cc2)OCCCC[C@@H](C)O3)cc1	·	–	–	·	–	·
Cn1c(SCC(=O)c2ccccc2)nnc1-c1ccccn1	–	–	–	–	90	–
O=C(NCc1ccc2c(c1)OCO2)[C@@H]1[C@@H](CO)[C@@H]2Cn3c(cccc3=O)[C@H]1N2Cc1ccccc1	·	–	–	·	–	·
O=C(C[C@H]1CC[C@@H](NC(=O)Nc2cc(F)ccc2F)[C@H](CO)O1)Nc1ccccc1	·	–	–	·	·	·
CC(C)CC#Cc1ccc2c(c1)O[C@H](CN(C)S(=O)(=O)c1ccc(F)cc1)[C@H](C)CN([C@@H](C)CO)S2(=O)=O	·	–	–	·	98	·
C[C@@H]1CCCCO[C@H](CN(C)S(=O)(=O)c2ccccc2)[C@H](C)CN([C@H](C)CO)C(=O)c2cc(NC(=O)Nc3ccc(C(F)(F)F)cc3)ccc2O1	·	–	–	·	–	·
CC(=O)c1ccc(S(=O)(=O)Nc2cccc(-c3ccc4nncn4n3)c2)cc1	–	–	·	–	–	–
Cc1c(C(=O)OCCOC(C)C)[nH]c2c1C(=O)CC(c1ccco1)C2 (stereo unspecified)	–	·	·	–	·	–
Cc1ccc(S(=O)(=O)Nc2ccc3c(c2)C(=O)N([C@@H](C)CO)C[C@H](C)[C@@H](CN(C)C(=O)Nc2cccc4ccccc24)OCCCC[C@@H](C)O3)cc1	·	–	–	·	81	·
